Assay results as given in PubChem BioAssay (Tox21).
Records with an inconclusive call do not appear. Calls of active or inactive are those of the source. Calls follow the shape of the dose curve; as a rule, active = well fitted activation curve with a large enough effect in the repeat runs; inconclusive = weak or mixed curves; inactive = flat fitted curve, though single readings scatter.

assay: A CellTox Green Cytotoxicity Assay to monitor cytotoxicity in HEK293 cells - 16 hour (AID 1224888); conditions: CellTox Green fluorescence; series mostly up to 76.8 µM; activity change: at the top concentration; also: nearly all actives have a fitted effect of over 35% in size
Excerpt: National Center for Advancing Translational Sciences [NCATS]
NIH Chemical Genomics Center [NCGC]
U.S. Environmental Protection Agency [EPA]
National Institutes of Environmental Health Sciences [NIEHS]
National Toxicology Program [NTP]
Cell-based models are critical for drug discovery. Determining the natural cytotoxic effects resulting from test compounds is an essential research activity. A CellTox Green Cytotoxicity Assay to monitor cytotoxicity in real time of continues cell culture during 40 hours of the compound treatment was used to screen Tox21 10K library compounds in Hek293 cells. CellTox Green Cytotoxicity Assay is a nonlytic, homogeneous, biofluorescent method to measure cytotoxicity in cell culture after experimental manipulation. The assay system uses a proprietary asymmetric cyanine dye that is excluded from viable cells but preferentially stains the dead cell's DNA. […] Viable cells produce no appreciable increases in fluorescence. Therefore, the fluorescence signal produced by the binding interaction with dead cell DNA is proportional to cytotoxicity.
The mixture of Hek293 cell suspension and reagents were dispensed at 600cells/6 ul/well in 1536-well tissue culture treated black solid bottom plates using a Multidrop dispenser. After the assay plates were incubated at a 37 C/5% CO2 incubator for 5 hours, 23 nL of compounds dissolved in DMSO, positive and negative controls was transferred to the assay plate by a pintool work station. The plates were incubated at 37 C for 40 hours. The fluorescence intensity were measured at 0h, 8h, 16h, 24h, 32h and 40h time points using ViewLux plate reader during compound treatment.
% is scaled to controls: 0 for no effect and ±100 for the full control effect.

| SMILES | activity change |
| --- | --- |
| O=[N+]([O-])c1cccc2cccnc12 | -2.07% (inactive) |
| ClCC(Cl)Cl | -0.364% (inactive) |
| CNC(=O)O/N=C(\C)SC | -1.93% (inactive) |
| CNC(=O)Oc1ccccc1C1OCCO1 | 0.912% (inactive) |
| Nc1c(Br)cc([N+](=O)[O-])cc1[N+](=O)[O-] | -11.3% (inactive) |
| CCC(Cl)[N+](=O)[O-] (stereo not given) | 3.59% (inactive) |
| Nc1n[nH]c(N)n1 | -7.94% (inactive) |
| CCOC(=O)/C=C(C)/C=C/C[C@@H](C)CCCC(C)C | 5.56% (inactive) |
| ClC(Cl)Br | 3.33% (inactive) |
| COC(=O)c1c(C(F)F)nc(C(F)(F)F)c(C2=NCCS2)c1CC(C)C | 1.13% (inactive) |
| COc1ccc2c(c1OC)CN1CCc3cc4c(cc3C1C2)OCO4 (stereo not given) | -3.42% [at 35.3 µM, active compounds read high] (inactive) |
| ClCCCN1CCN(c2cccc(Cl)c2)CC1 | -13.5% [at 35.3 µM, active compounds read high] (inactive) |
| NC(=O)c1cc([N+](=O)[O-])cc([N+](=O)[O-])c1 | 14% [at 35.3 µM, active compounds read high] (inactive) |
| CCC/C(=N\OCC)C1=C(O)CC(CC(C)SCC)CC1=O (stereo not given) | -0.766% (inactive) |
| C(CCOCC1CO1)COCC1CO1 (stereo not given) | -0.0163% (inactive) |
| C#CCN1C(=O)COc2cc(F)c(N3C(=O)C4=C(CCCC4)C3=O)cc21 | -4.62% (inactive) |
| CN(N=O)C(N)=O | -10.5% (inactive) |
| Nc1cnn(-c2ccccc2)c(=O)c1Cl | -9.87% (inactive) |
| Cc1coc2c1CCC(C)C2 (stereo not given) | -0.134% (inactive) |
| OC(c1ccccc1)(c1ccccc1)C1CCNCC1 | 1.12% [at 35.3 µM, active compounds read high] (inactive) |

| SMILES | activity change |
| --- | --- |
| CC1CCC(=O)O1 (stereo not given) | -5.01% (inactive) |
| COC(=O)C(C)Oc1ccc(Oc2ccc(Cl)cc2Cl)cc1 (stereo not given) | -8.51% (inactive) |
| O=C1CN2CCOC2(c2ccccc2Cl)c2cc(Cl)ccc2N1 (stereo not given) | 0.251% [at 35.3 µM, active compounds read high] (inactive) |
| CCOP(=S)(OCC)SCSP(=S)(OCC)OCC | -9.98% (inactive) |
| OCCSCSCCO | -1.79% (inactive) |
| N#CCNCC#N | -10.8% (inactive) |
| COC(C)(C)C | 25.1% (inactive) |
| ClC(Cl)C(Cl)Cl | -0.591% (inactive) |
| O=C(Nc1ccccc1)N(Cc1ccc(Cl)cc1)C1CCCC1 | -3.5% (inactive) |
| COP(=S)(OC)Oc1c(Cl)cc(C)cc1Cl | 0.261% (inactive) |
| CC1=C(C(=O)Nc2ccccc2)S(=O)(=O)CCO1 | -3.57% (inactive) |
| Fc1cc(Br)ccc1CBr | 0.283% [at 35.3 µM, active compounds read high] (inactive) |
| C[C@@H]1CN(C2CCC(C#N)(c3ccc(F)cc3)CC2)CC[C@]1(C(=O)O)c1ccccc1 (stereo not given in full) | 5.68% [at 35.3 µM, active compounds read high] (inactive) |
| C=C(C)CN(CC)c1c([N+](=O)[O-])cc(C(F)(F)F)cc1[N+](=O)[O-] | -11.5% (inactive) |
| Cc1ncc(CNC(=O)N(CCCl)N=O)c(N)n1 | -10.2% [at 35.3 µM, active compounds read high] (inactive) |
| O=C(O)c1cccc(Cl)c1 | 2.42% (inactive) |
| CC(Cl)(Cl)[N+](=O)[O-] | -0.165% (inactive) |
| O=C1OC(CCN2CCCCC2)OC1(c1ccccc1)c1ccccc1 (stereo not given) | 7.96% [at 35.3 µM, active compounds read high] (inactive) |
| c1cc[c]([Hg][c]2ccccc2)cc1 | 24.8% (inactive) |
| OC(Cn1cncn1)(c1ccc(F)cc1)c1ccccc1F (stereo not given) | -1.07% (inactive) |
